According to ChEMBL document CHEMBL4888484, “Replenishing the malaria drug discovery pipeline: Screening and hit evaluation of the MMV Hit Generation Library 1 (HGL1) against asexual blood stage Plasmodium falciparum ,using a nano luciferase reporter read-out” (2022):
Hit rate of the full screen: of about 4,800 compounds, about 420 (8.8%) showed an effect of 50% or more. Many of the other results were omitted from the sample, so strong results are more common in it than they were.

The molecules below were run on Plasmodium falciparum (assay: Confirmatory screen in NF54 nanoGlo assay, in single point, at 2uM, 72h). Conditions: timepoint 72 hour.
Type: functional, Erythrocyte

Row | Compound | % Inhibition [%]
1 | COc1ccc2oc(-c3ccc(CNC(=O)c4ccccc4)cc3)nc2c1 | -5
2 | CC(C)(C)OC(=O)N1CCN(C[C@H]2CN(c3ccc(F)cc3)C(=O)O2)CC1 | -11
3 | Cc1nc(-c2ccc(C(F)(F)F)cc2)nc(N2CCN(C(=O)c3cc(C(F)(F)F)cc(C(F)(F)F)c3)CC2)c1C(C)C | -2
4 | Cc1c(C(C)C)c(=O)n(-c2ccc(S(=O)(=O)N3CCN(c4nc5ccccc5nc4-c4ccccc4)CC3)cc2)n1C | -20
5 | CN(Cc1ccc(-c2ccccc2)cc1)c1cc([C@H]2C[C@@H](N)C2)nc(N)n1 | 49
6 | Cc1c([C@@H](NCc2ncccc2O)C(C)C)oc2ccccc12 | 99
7 | CCc1ccc(NC(=O)c2sc3nc(C)c(C(=O)Nc4ccc(C)cc4C)c(-c4ccccc4Cl)c3c2N)cc1 | 16
8 | Cc1cccc2ncnc(N(C)[C@@H](C)Cc3ccc(O)cc3)c12 | 79
9 | Brc1cncnc1NC1CC1 | 2
10 | c1cc(CN2CCN(C3CCCCCC3)CC2)ccn1 | -18
11 | CCc1cc(C(=O)N2CCCCCC2)c2c(C3CC3)nn(-c3ccc(F)cc3)c2n1 | 0
12 | COc1ccc2nc(N3CN(Cc4ccccc4)CN(c4nc5ccc(OC)cc5s4)C3)sc2c1 | 3
13 | O=C(Nc1ccc(Cl)cc1)c1cccc(N2C(=O)C3CCC(c4ccccc4)CC3C2=O)c1 (stereo unspecified) | -5
14 | CC(C)(C)OC(=O)NCC1CCCCC1C(F)(F)F (stereo unspecified) | 0
15 | NS(=O)(=O)c1ccc(CCNc2nc(-c3ccccc3)nc3ccccc23)cc1 | -2
16 | Oc1cc(-c2ccc3ccccc3c2)[nH]n1 | -11
17 | Cc1nccc(N(C)C2CC(Oc3ccccc3)C2(C)C)n1 (stereo unspecified) | -5
18 | O=C(Cc1ccc(N(Cc2cccc(F)c2)C(=O)c2cccc(F)c2)cc1)NCCN1CCCCC1 | 38
19 | CS(=O)(=O)N(CCCC(=O)NCc1ccc2c(c1)OCO2)c1ccc(F)cc1 | -2
20 | Cc1ccc(S(=O)(=O)c2ccc3c(c2)Oc2ccccc2N3)cc1 | -10
21 | COc1cccc(Oc2nc(N3CCN(C)CC3)nc3c2CN(C(=O)Nc2ccccc2)CC3)c1 | 5
22 | Oc1ccccc1CNc1cccc2cccnc12 | 98
23 | CCOc1cc(CNc2cccc3ccccc23)cc(Br)c1OCC(=O)NC(C)(C)C | 89
24 | COc1cccc(N2CCN(C3=NC(=O)[C@@H](C#N)C4(CCCC4)N3)CC2)c1 | 2
25 | CC1=NN(c2ccccc2)C(O)C1C(c1ccccc1O)C1C(C)=NN(c2ccccc2)C1O (stereo unspecified) | -7
26 | COc1cccc(-c2nc3n(c2C(=O)NCC(C)C)CCS3(=O)=O)c1 | -2

Row | Compound | % Inhibition [%]
27 | COc1ccccc1CN1COc2cc3c(cc2C1)OCO3 | 22
28 | Cc1c(-c2ccc(F)cc2)[nH]c2ccc(CNc3nccc(N(C)C)n3)cc12 | 29
29 | COc1ccc(C(=O)C[n+]2cc(-c3ccc(OC)cc3)n3c2CCCC3)cc1 | 60
30 | COc1ccc2cccc(NC(=O)c3cc(-c4cc(OC)c(OC)c(OC)c4)n[nH]3)c2n1 | 64
31 | C[C@](O)(CNC(=O)Cn1nc2ccccn2c1=O)c1cccs1 | -1
32 | CC[n+]1c(/C=C/N(C)c2ccccc2)oc2ccc(-c3ccccc3)cc21 | 89
33 | CCOc1ccccc1C(=O)Nc1c(-n2cnnc2)nn(C)c1C | 2
34 | CCC1CN2CCCC2CN1C(=O)Nc1nc2ccccc2s1 (stereo unspecified) | -1
35 | C[C@@H](NC(=O)Nc1ccc(Cl)c(Cl)c1)C(=O)O | 5
36 | CCCCCc1c(C)nc2[nH]n(-c3ccccc3)c(=O)c2c1O | -19
37 | Cc1ccc(Cl)c(OCn2ccc(C(=O)Nc3ccc(Br)cn3)n2)c1 | -16
38 | O=C(CCc1ccc(Cl)c(C(F)(F)F)c1)N1CC[C@H](N2CCc3ccccc3C2)C1 | 52
39 | O=C(Nc1ccc(N2CCn3c(nc4cc(Cl)ccc43)C2)cc1)c1ccc(F)cc1 | -6
40 | COc1ccccc1Cn1cnc2c1c(=O)n(C1CCCCC1)c(=O)n2-c1ccccc1Cl | 83
41 | CCN(CC)C(=O)c1cnc2snc(C)c2c1N1CCC(C(=O)Nc2c(C)cc(C)cc2C)CC1 | 57
42 | O=S(=O)(Cc1cc(Cl)cc(Cl)c1)NCCCCn1ccnc1 | -6
43 | COc1ccc(F)cc1S(=O)(=O)N1CCc2noc(N)c2C1 | 68
44 | CNc1nc(N2C[C@H](C)[C@@](O)(C3CC3)C2)nc2c1CCC2 | -11
45 | Cc1cc(C)c(OC(=O)c2ccc(Cl)cc2Cl)c(CNC(=O)c2ccccc2)c1 | -16
46 | CC(C)(C)c1ccc(-c2cc(C[C@H]3CNCC[C@H]3CC(=O)NCCN3CCOCC3)no2)cc1 | 9
47 | O=C(NC[C@H]1CCCO1)N1CCN(c2nccs2)C(=O)C1 | 1
48 | Cc1cc([C@H](Nc2ccccn2)c2ccccc2)c(NC(=O)c2ccccc2)s1 | 4
49 | CCC(C)(C)c1ccc(OCC(=O)Nc2cccc(C(=O)CC(=O)Nc3ccc(Oc4ccccc4)cc3)c2)c(C(C)(C)CC)c1 | -4
50 | Cc1ccc(S(=O)(=O)N2CC[C@H](CC(=O)NCc3ccccc3)C2)cc1C | -16
51 | Cc1ccc(-c2ccnc3c(C(=O)NC4CC4)cnn23)cc1C | -2
52 | Cc1ccc(S(=O)(=O)Nc2ccccc2-c2nnc(-c3c(NS(=O)(=O)c4ccc(C)cc4)ccc4ccccc34)o2)cc1 | -14

Row | Compound | % Inhibition [%]
53 | CC1CC(N)CCN1C(=O)c1cccc(-c2noc(C3CC3)n2)c1 (stereo unspecified) | 2
54 | CC(C)c1nc(O)cc(CN2CCCCC2)n1 | -8
55 | COc1cc([C@@H]2C=C(c3ccc(Cl)cc3)Nc3ncnn32)ccc1OCc1ccc(Cl)cc1 | 3
56 | Cc1ccc(-n2nc(C)cc2NC(=O)CN2CCCN(c3ccc(C(F)(F)F)cn3)CC2)cc1 | 6
57 | CCc1nc(NS(=O)(=O)c2cc(Cl)sc2Cl)no1 | -4
58 | CC[C@@H](c1ccncc1)N(C)Cc1cc(-c2ccc(Cl)cc2)no1 | -6
59 | Cc1cccc(C)c1OCC(=O)Nc1ccc(-c2nc3cc4ccccc4cc3[nH]2)cc1 | 10
60 | O=C(Cn1ccnc1)N1CCCCCC1CC(O)c1ccccc1 (stereo unspecified) | 0
61 | C[C@H]1CC(C)(C)N(C)c2ccc(/C=C/c3c(C(=O)O)cnc4ccnn34)cc21 | 7
62 | COc1cccc(S(=O)(=O)N2CCC(OCCOCc3ccccc3)CC2)c1 | -3
63 | Cc1cc(NCCc2nccn2C)ncn1 | -15
64 | COc1ccc2c(NC(=O)Cc3c(C)noc3C)n[nH]c2c1 | 0
65 | CCc1ccc(CNC(=O)C2(N3CCOCC3)CCC2)s1 | -5
66 | COc1ccc(-c2cc(C(=O)NC3CCN(C(C)C)CC3)c3ccccc3n2)cc1OC | -7
67 | COc1ccc(CC2C(O)C(Cc3ccc(OC)cc3)C3CCC2N3C)cc1 (stereo unspecified) | 7
68 | COc1ccccc1CNC(=O)c1cn(CC2(O)CCN(Cc3ccccc3)CC2)nn1 | -3
69 | CCOC(=O)CCn1cc(F)c(=O)[nH]c1=O | 77
70 | COc1ccc([C@@]2(C)NC(=O)N(CC(=O)N3CC(=O)Nc4ccccc43)C2=O)cc1OC | 2
71 | Cc1ccsc1NC(=O)OC(C)(C)C | 1
72 | CCOc1cccc(CNC(=O)c2nn[nH]c2Nc2ccc(C)c(C)c2)c1 | 1
73 | CCn1nccc1C(=O)N1CC[C@H](CC(=O)NCc2ccncc2)C1 | -6
74 | CCn1cc(-c2cc(C(F)(F)F)nc(N3CCCC3)n2)cn1 | 4
75 | Oc1cc(-c2ccc(F)cc2)nn1-c1nc2ccccc2[nH]1 | -9
76 | C[C@H]1CS(=O)(=O)C[C@H]1NC(=O)Nc1ccc2ccoc2c1 | -5
77 | O=C(C[C@H]1CCCN1c1ccnc(C2CC2)n1)c1ccco1 | 3
78 | CCc1ncoc1C(=O)NCC(F)(F)c1cc(F)cc(F)c1 | -10

Row | Compound | % Inhibition [%]
79 | Nc1c(-c2ccccc2)nsc1C(=O)NCc1ccc(F)cc1 | -2
80 | CN1CCN(c2nc(-c3cccc(C(F)(F)F)c3)nc3c2cnn3Cc2ccccc2)CC1 | -4
81 | O=C(CN1C[C@@H](c2ccccc2)Oc2ccccc2C1=O)Nc1ccccc1 | -16
82 | CCc1nnc2ccc(S(=O)(=O)Nc3ccc(F)c(F)c3)cn12 | -6
83 | Nc1ncn(C(=O)c2ccc(Cl)cc2)n1 | -14
84 | Cc1cc[n+]2c(-c3ccccc3)cc(-c3ccccc3)nc2c1 | 62
85 | Cc1cc(NC(=O)c2cccc(S(=O)(=O)NC3CC3)c2)no1 | -8
86 | CC1CC1NC(=O)C(NS(C)(=O)=O)C(C)(C)C (stereo unspecified) | 8
87 | CCOC(=O)n1c(=O)[nH]c2ccc(Br)cc21 | -10
88 | CC[C@H]1C[C@@H]1CNC(=O)c1cccc(NC(=O)c2ccco2)c1 | -7
89 | c1ccc2cc(-c3ccc4ccccc4n3)ccc2c1 | -1
90 | CC[N+](CC)(CC(=O)OC1CC2CCC1(C)C2(C)C)CC(=O)OC1CC2CCC1(C)C2(C)C (stereo unspecified) | 83
91 | CCCC(=O)N1CCN(c2c(C)n(-c3ccccc3)c(=O)n(C)c2=O)CC1 | 2
92 | COc1cccc(-c2cc(C(=O)N3CCCN(C(=O)c4cc(-c5cccc(OC)c5)nc5ccccc45)CC3)c3ccccc3n2)c1 | -1
93 | CNc1nc(NCCc2ccccc2)nc2ccccc12 | 80
94 | COc1cncc(C(=O)N2CCCc3cc(S(C)(=O)=O)ccc32)n1 | 9
95 | Cn1c2ccc(Br)cc2c2cc(NS(=O)(=O)c3ccccc3)ccc21 | 4
96 | Cc1ncsc1C(=O)N1CCC2(CCCCC2)C1 | -14
97 | Cc1cc(-c2ccccc2)cc(-c2ccccc2)c1-c1cc(-c2ccccc2)cc(-c2ccccc2)n1 | -10
98 | Cc1ccc(C(=O)Nc2c(C(N)=O)sc3nc(C(F)F)cc(C4CC4)c23)cc1 | -16
99 | Cc1nnc2sc(Nc3ccccc3)nn12 | -2
100 | CCc1nc2cc(-c3noc(Cc4ccc(Cl)cc4)n3)ccc2o1 | -5
101 | Cc1ccc(NC(=O)NC(=O)Cn2ccc(=O)c3sccc32)cc1C | 0
